Several values for one entry are separate records, joined by “and”; a condition that tells them apart may be missing. Equal entries are not always repeated. Results filed as inconclusive are left out. More than one record can exist for a structure, and the calls need not agree. Activity calls are given as the source filed them. Rule for the calls, unless noted: active = hit-call score of the fitted dose curve at least 0.9, where 1 is the maximum; inconclusive = response in the unintended direction; inactive = score below 0.9.
Tests used:
[1] = target: Estrogen receptor (Homo sapiens) (UniProt P03372); test: OT_ERa_GFPERaERE_0480: Odyssey Thera (OT) 8-hour HeLa Transcription Induction Assay for Estrogen Receptor (AID 2283381; active = hit-call score of the fitted dose curve at least 0.9, where 1 is the maximum; inactive = score below 0.9)
In short: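 Human cervical HeLa cells were treated for 8 hours, after which ERE-driven GFP induction was measured by fluorescence microscopy; increases over DMSO baseline defined activity.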

[2] = target: Estrogen receptor (Homo sapiens) (UniProt P03372); test: OT_ERa_GFPERaERE_0120: Odyssey Thera (OT) 2-hour HeLa Transcription Induction Assay for Estrogen Receptor (AID 2283382)
In short: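 Cells (human cervical HeLa) receive compound, incubate 2 hours, then are imaged for fluorescent reporter induction. Images are quantified by high content analysis, and activity is fitted as gain of signal against DMSO.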

[3] = target: Retinoic acid receptor RXR-alpha (Homo sapiens) (UniProt P19793); test: OT_NURR1_NURR1RXRa_0480: Odyssey Thera (OT) 8-hour HEK293T Protein Complementation Assay for Nurr1/retinoid X receptor (RXR) (AID 2283385)
In short: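 Interaction of bait and prey reconstitutes a functional reporter, whose fluorescence was measured in HEK293T cells dosed with compound for 8 hours. Signal gain relative to DMSO defined the single endpoint.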

[4] = target: Retinoic acid receptor RXR-alpha (Homo sapiens) (UniProt P19793); test: OT_NURR1_NURR1RXRa_1440: Odyssey Thera (OT) 24-hour HEK293T Protein Complementation Assay for Nurr1/retinoid X receptor (RXR) (AID 2283386)
In short: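 Steps: fragment-tagged Nurr1 and RXRα expressed in HEK293T; compounds added; after 24 h, complemented reporter quantified by fluorescence intensity; signal increase over DMSO fitted as the single endpoint.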

[5] = target: Peroxisome proliferator-activated receptor gamma (Homo sapiens) (UniProt P37231); test: OT_PPARg_PPARgSRC1_1440: Odyssey Thera (OT) 24-hour Protein-Complementation Assay for Peroxisome Proliferator-activated Receptor Gamma/ SRC-1 Co-activator (AID 2283388);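 note: nuclear to cytoplasmic ratio of reconstituted Venus YFP fluorescence in fixed imaged cells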
In short: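 Transient HEK293T, YFP fragments 1-158/159-239 (mutant IFP1/IFP2) fused to PPARg/SRC-1; 24 h dosing; fix 4% formaldehyde, Draq5; Opera imaging 488/635 nm; N/C ratio, gain vs DMSO.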

[6] = read-out: Tumor necrosis factor receptor superfamily member 6 (Homo sapiens) (UniProt P25445); test: LTEA_HepaRG_FAS: Life Technologies and Expression Analysis (LTEA) Assay for Fas cell surface death receptor (FAS) using HepaRG (AID 2283447; active = hit-call score of the fitted dose curve at least 0.9, where 1 is the maximum; inactive = score below 0.9); conditions: mRNA level, 48 h; actives raise or lower the signal
In short: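 Differentiated human HepaRG cells, pre-cultured 48 h, were exposed in duplicate for 48 h to 8-point half-log concentrations (top 100 uM, 0.5% DMSO) in serum-free induction medium; FAS mRNA measured by qRT-PCR, normalized to ACTB/GAPDH/POLR2A, bidirectional fit versus DMSO.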

[7] = target: Bile acid receptor (Homo sapiens) (UniProt Q96RI1); test: OT_FXR_FXRSRC1_0480: Odyssey Thera (OT) 8-hour HEK293T Protein-Complementation Assay for Farnesoid X receptor/SRC-1 Co-activator (AID 2283383)
In short: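 PCA, HEK293T, 8 h compound exposure; FXR–SRC-1 binding reconstitutes split reporter; fluorescence intensity; positive-direction fit vs DMSO.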

[8] = target: Bile acid receptor (Homo sapiens) (UniProt Q96RI1); test: OT_FXR_FXRSRC1_1440: Odyssey Thera (OT) 24-hour HEK293T Protein-Complementation Assay for Farnesoid X receptor/SRC-1 Co-activator (AID 2283384)
In short: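 Measures ligand-driven FXR–SRC-1 co-activator recruitment in HEK293T via fragment complementation, fluorescence intensity at 24 h. DMSO served as negative control and baseline for gain-of-signal fitting.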

[9] = target: Peroxisome proliferator-activated receptor gamma (Homo sapiens) (UniProt P37231); test: OT_PPARg_PPARgSRC1_0480: Odyssey Thera (OT) 8-hour Protein-Complementation Assay for Peroxisome Proliferator-activated Receptor Gamma / SRC-1 Co-activator (AID 2283387);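 note: nuclear to cytoplasmic split Venus YFP fluorescence ratio reporting PPARg SRC-1 interaction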
In short: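 Protein-fragment complementation in HEK293T: Venus YFP halves (residues 1-158, 159-239, mutated to IFP1/IFP2) fused to PPARg/SRC-1. 8 h exposure; N/C ratio at 488 nm; DMSO negative control.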

[10] = CEETOX_H295R_11DCORT: CeeTox H295R High-throughput Steroidogenesis Assay for 11-Deoxycortisol (11DCORT) (AID 2283432; active = hit-call score of the fitted dose curve at least 0.9, where 1 is the maximum; inactive = score below 0.9); conditions: actives raise or lower the signal
In short: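 Adrenal carcinoma line H295R, run per OECD 456 with minor changes, was forskolin-stimulated (10 uM, 48 h) before a 48 h chemical exposure at 0.1% DMSO. Secreted 11-deoxycortisol was quantified by HPLC-MS/MS.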

[11] = CEETOX_H295R_OHPREG: CeeTox H295R High-throughput Steroidogenesis Assay for OH-Pregnenolone (OHPREG) (AID 2283434; active = hit-call score of the fitted dose curve at least 0.9, where 1 is the maximum; inactive = score below 0.9); conditions: actives raise or lower the signal
In short: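 Readout: HPLC-MS/MS of 17alpha-hydroxypregnenolone in medium after 48 h chemical exposure of H295R cells pretreated with forskolin. Values fitted bidirectionally relative to DMSO; chemicals reducing viability to 20–70% were retested after 10-fold dilution.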

[12] = CEETOX_H295R_OHPROG: CeeTox H295R High-throughput Steroidogenesis Assay for OH-Progesterone (OHPROG) (AID 2283435; active = hit-call score of the fitted dose curve at least 0.9, where 1 is the maximum; inactive = score below 0.9;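 for AC50: human adrenal H295R cells primed 48 h with 10 µM forskolin; 17alpha-hydroxyprogesterone secreted into medium measured by HPLC-MS/MS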); conditions: actives raise or lower the signal
In short: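 Steps: seed H295R cells and adhere overnight; stimulate with 10 uM forskolin for 48 h; replace with chemical-containing medium (0.1% DMSO) for 48 h; extract medium with MTBE; quantify 17alpha-hydroxyprogesterone by reverse-phase C18 HPLC-MS/MS against a 7-point curve.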

[13] = CEETOX_H295R_CORTISOL: CeeTox H295R High-throughput Steroidogenesis Assay for Cortisol (AID 2283438; active = hit-call score of the fitted dose curve at least 0.9, where 1 is the maximum; inactive = score below 0.9); conditions: actives raise or lower the signal
In short: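 Cortisol synthesis by H295R cells is measured 48 h after chemical dosing, following a 48 h stimulation with 10 uM forskolin. Hormone is extracted and quantified by HPLC-MS/MS, and activity is fitted bidirectionally against the DMSO control.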

[14] = CEETOX_H295R_DOC: CeeTox H295R High-throughput Steroidogenesis Assay for DOC (AID 2283439; active = hit-call score of the fitted dose curve at least 0.9, where 1 is the maximum; inactive = score below 0.9); conditions: actives raise or lower the signal
In short: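 Steps: seed H295R, adhere overnight; 10 uM forskolin 48 h; replace with chemical medium (0.1% DMSO) 48 h; collect medium, MTBE extraction, HPLC-MS/MS for DOC. Viability then checked by MTT; cytotoxic chemicals diluted until viability ≥70%.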

[15] = CEETOX_H295R_PROG: CeeTox H295R High-throughput Steroidogenesis Assay for Progesterone (PROG) (AID 2283442; active = hit-call score of the fitted dose curve at least 0.9, where 1 is the maximum; inactive = score below 0.9;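 for AC50: human H295R adrenal cells primed with 10 µM forskolin before dosing; progesterone secreted into medium by H295R cells measured by HPLC-MS/MS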); conditions: actives raise or lower the signal
In short: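 Adrenal H295R line, forskolin-stimulated (10 uM, 48 h) before dosing. 48 h exposure, 0.1% DMSO vehicle. Secreted progesterone by reverse-phase HPLC with ESI+ MS/MS quantification; DMSO-normalised bidirectional curve fit.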

[16] = CEETOX_H295R_ESTRADIOL: CeeTox H295R High-throughput Steroidogenesis Assay for Estradiol (AID 2283440; active = hit-call score of the fitted dose curve at least 0.9, where 1 is the maximum; inactive = score below 0.9;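 note: estradiol secreted into medium quantified by LC-MS/MS after dansyl derivatisation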); conditions: actives raise or lower the signal
In short: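 Following OECD 456 with minor changes, H295R cells received 10 uM forskolin for 48 h and then test chemical for 48 h. Hormone output was read by HPLC-MS/MS, with cytotoxic concentrations diluted until MTT viability reached ≥70%.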

[17] = CEETOX_H295R_ESTRONE: CeeTox H295R High-throughput Steroidogenesis Assay for Estrone (AID 2283441; active = hit-call score of the fitted dose curve at least 0.9, where 1 is the maximum; inactive = score below 0.9); conditions: actives raise or lower the signal
In short: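 Estrone secreted into medium quantified by LC-MS/MS after dansyl chloride derivatization, following 48 h chemical exposure (0.1% DMSO final) of forskolin-prestimulated (10 uM, 48 h) H295R cells; gain or loss fitted against DMSO; MTT viability in same wells.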

[18] = target: Estrogen receptor beta (Homo sapiens) (UniProt Q92731); test: OT_ER_ERbERb_1440: Odyssey Thera (OT) 24-hour HEK293T Protein-Complementation Assay for Estrogen Receptor-beta/-beta Homodimer (AID 2283380);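 note: fluorescence gain from ER beta LBD homodimer complementation read by laser scanning cytometry; scored as signal increase over DMSO baseline for both agonists and antagonists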
In short: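 HEK293T cells stably expressing human ER-beta LBD (aa 310-547) PCA homodimer pair, dosed 24 h; formaldehyde-fixed, Draq5-stained. Readout: increase in nuclear (agonist) or nuclear plus cytoplasmic (antagonist) fluorescence intensity versus DMSO, gain-of-signal fitting.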

Measured: AC50

Sequence of Estrogen receptor (Homo sapiens) (P03372 whole entry, looked up): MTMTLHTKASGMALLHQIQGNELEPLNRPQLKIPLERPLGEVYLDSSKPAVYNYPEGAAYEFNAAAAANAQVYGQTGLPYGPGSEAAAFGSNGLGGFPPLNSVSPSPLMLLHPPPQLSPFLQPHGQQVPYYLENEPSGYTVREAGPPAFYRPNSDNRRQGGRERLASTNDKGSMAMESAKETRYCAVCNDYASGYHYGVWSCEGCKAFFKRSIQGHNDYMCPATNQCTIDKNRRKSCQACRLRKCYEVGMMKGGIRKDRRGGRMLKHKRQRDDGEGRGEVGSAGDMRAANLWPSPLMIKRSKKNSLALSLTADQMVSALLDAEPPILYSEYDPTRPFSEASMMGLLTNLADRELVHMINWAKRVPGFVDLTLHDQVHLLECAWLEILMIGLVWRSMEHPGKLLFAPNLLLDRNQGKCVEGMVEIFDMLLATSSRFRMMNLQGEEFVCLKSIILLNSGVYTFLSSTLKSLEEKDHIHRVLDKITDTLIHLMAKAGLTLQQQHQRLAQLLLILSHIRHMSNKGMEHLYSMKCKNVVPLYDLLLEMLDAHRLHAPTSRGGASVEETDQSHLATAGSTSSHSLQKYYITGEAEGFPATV
Sequence of Retinoic acid receptor RXR-alpha (Homo sapiens) (P19793 whole entry, looked up, the tested form may be a part): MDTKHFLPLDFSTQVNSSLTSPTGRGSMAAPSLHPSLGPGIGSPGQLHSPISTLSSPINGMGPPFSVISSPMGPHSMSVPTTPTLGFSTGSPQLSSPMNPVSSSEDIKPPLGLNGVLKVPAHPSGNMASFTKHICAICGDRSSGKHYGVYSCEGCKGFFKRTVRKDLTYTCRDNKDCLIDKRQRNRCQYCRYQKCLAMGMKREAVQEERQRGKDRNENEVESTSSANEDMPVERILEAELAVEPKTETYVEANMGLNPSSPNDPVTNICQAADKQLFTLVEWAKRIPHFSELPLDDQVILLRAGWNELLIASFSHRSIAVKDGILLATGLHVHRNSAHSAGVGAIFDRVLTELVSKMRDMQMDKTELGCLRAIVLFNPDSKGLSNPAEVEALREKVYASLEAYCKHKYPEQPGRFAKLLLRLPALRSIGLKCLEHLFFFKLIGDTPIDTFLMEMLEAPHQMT
Sequence of Bile acid receptor (Homo sapiens) (Q96RI1 whole entry, looked up, the tested form may be a part): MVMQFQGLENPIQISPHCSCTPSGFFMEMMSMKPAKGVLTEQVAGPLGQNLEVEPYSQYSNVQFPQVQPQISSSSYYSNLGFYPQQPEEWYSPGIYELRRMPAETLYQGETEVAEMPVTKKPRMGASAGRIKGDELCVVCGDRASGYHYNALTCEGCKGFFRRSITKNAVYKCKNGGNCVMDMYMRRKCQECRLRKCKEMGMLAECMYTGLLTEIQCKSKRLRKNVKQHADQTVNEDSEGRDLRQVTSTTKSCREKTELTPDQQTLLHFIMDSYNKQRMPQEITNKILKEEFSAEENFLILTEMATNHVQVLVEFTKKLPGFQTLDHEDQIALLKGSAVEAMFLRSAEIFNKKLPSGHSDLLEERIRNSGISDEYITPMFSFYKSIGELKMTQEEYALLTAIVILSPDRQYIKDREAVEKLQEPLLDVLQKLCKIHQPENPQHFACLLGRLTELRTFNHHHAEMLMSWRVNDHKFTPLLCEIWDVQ
Sequence of Peroxisome proliferator-activated receptor gamma (Homo sapiens) (P37231 whole entry, looked up, the tested form may be a part): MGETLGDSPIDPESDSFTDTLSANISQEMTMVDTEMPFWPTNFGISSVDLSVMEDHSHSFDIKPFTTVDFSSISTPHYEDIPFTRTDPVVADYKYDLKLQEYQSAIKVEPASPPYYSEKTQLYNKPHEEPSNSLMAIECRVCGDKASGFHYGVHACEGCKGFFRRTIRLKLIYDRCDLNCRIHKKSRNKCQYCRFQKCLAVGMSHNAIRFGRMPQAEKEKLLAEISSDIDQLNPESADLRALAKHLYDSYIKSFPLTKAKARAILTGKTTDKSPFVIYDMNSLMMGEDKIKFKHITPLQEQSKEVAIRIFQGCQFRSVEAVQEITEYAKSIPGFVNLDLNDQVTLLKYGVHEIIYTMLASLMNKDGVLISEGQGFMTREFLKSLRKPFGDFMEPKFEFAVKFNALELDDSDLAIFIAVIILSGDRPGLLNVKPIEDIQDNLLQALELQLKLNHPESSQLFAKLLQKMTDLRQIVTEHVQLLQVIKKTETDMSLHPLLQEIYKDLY
Sequence of Estrogen receptor beta (Homo sapiens) (Q92731 whole entry, looked up, the tested form may be a part): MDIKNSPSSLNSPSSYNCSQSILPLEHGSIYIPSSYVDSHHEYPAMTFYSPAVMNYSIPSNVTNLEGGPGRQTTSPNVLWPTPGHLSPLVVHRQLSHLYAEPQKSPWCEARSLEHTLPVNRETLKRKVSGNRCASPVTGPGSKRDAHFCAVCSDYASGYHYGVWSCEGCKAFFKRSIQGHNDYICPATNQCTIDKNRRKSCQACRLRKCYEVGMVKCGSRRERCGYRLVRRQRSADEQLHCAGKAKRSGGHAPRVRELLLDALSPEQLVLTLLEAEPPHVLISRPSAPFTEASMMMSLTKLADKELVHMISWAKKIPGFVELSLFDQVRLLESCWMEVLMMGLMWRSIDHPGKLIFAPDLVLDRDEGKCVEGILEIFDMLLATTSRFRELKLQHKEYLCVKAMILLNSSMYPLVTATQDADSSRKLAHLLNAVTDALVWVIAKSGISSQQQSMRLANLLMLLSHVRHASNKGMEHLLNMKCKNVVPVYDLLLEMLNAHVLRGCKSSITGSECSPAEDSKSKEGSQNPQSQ

NCC1(Cc2noc(=O)[nH]2)CCCCC1
inactive: [1] | [2] | [3] | [4] | [5] | [6]

C=CCOC(=O)c1ccccc1C(=O)OCC=C
active: [2] 69.7 µM
inactive: [1] | [7] | [8] | [4] | [9] | [5] | [6]

CCCCCCCCCCCCCCCCCC(=O)O
inactive: [1] | [2] | [3] | [4] | [5] | [6]

FC(F)(F)C(F)(F)C(F)(F)C(F)(F)C(F)(F)C(F)(F)CCI
inactive: [1] | [2] | [3] | [4] | [9] | [5] | [6]

Cc1nc(C)nc(N2C[C@@H](C)N(c3ccnc([C@@H](C)O)n3)[C@@H](C)C2)n1
not listed: [4] | [7] | [8] | [16] | [17] | [18]
inactive: all other assays above

CC=Cc1ccc(O)c(OC)c1
inactive: [2] | [3] | [4] | [5] | [12] | [15] | [6]
active: [1] 76.2 µM | [11] 37.3 µM

c1cc(-c2ccncc2)ccn1
not listed: [3] | [7] | [8] | [9] | [18]
inactive: all other assays above

CCNc1cccc(C)c1
inactive: [1] | [2] | [3] | [4] | [5] | [6]

OC[C@@H](O)[C@@H](O)[C@H](O)[C@H](O)CO
inactive: [1] | [2] | [3] | [4] | [9] | [5] | [6]

O=C(OCCCCCOC(=O)c1ccccc1)c1ccccc1
active: [3] 72.2 µM | [6] 1.08 µM
inactive: [1] | [2] | [3] | [9] | [5]

C=CCc1ccc(O)c(OC)c1
inactive: [1] | [2] | [3] | [5] | [11] | [12] | [15] | [6]

CC(=O)C(C)=CC1C(C)=CCCC1(C)C (centres undefined)
inactive: [1] | [3] | [4] | [5] | [6]
active: [2] 12.3 µM

COc1cc(S(=O)(=O)O)c(C)cc1N=Nc1c(O)ccc2cc(S(=O)(=O)O)ccc12
inactive: [1] | [2] | [7] | [8] | [4] | [5] | [6]
active: [3] 50 µM and 61.4 µM | [4] 75.9 µM

CCCCCCCCCCCCCCCC
inactive: [1] | [2] | [4] | [5] | [6]

COC(=O)c1ccc(O)cc1
active: [12] 45 µM | [15] 50 µM
not listed: [3] | [7] | [8] | [9]
inactive: all other assays above

CN1CCN(Cc2cc(-c3ccc4[nH]c(=O)oc4c3)co2)[C@@H](c2ccc(F)cc2)C1
inactive: [5] | [10] | [11] | [13] | [14] | [16] | [17] | [6]
active: [3] 10.1 µM | [12] 4.56 µM | [15] 14.1 µM

Cc1cc(=O)[nH]c(=S)[nH]1
inactive: [1] | [2] | [7] | [8] | [3] | [4] | [5] | [6]

CC(=O)OC/C=C(\C)CCC=C(C)C
inactive: [1] | [2] | [3] | [4] | [5] | [6]

NCCO
inactive: [1] | [2] | [3] | [4] | [6]

Cc1ccc2ncccc2c1
inactive: [1] | [2] | [5] | [6]

CC1(C)NC(=O)NC1=O
inactive: [1] | [2] | [3] | [4] | [9] | [5] | [6]

Cc1ccc(Cl)cc1
inactive: [1] | [2] | [7] | [3] | [4] | [5] | [6]

Nc1ccc(S(=O)(=O)c2ccc(N)cc2)cc1
inactive: [1] | [2] | [7] | [8] | [3] | [4] | [5] | [11] | [6]
active: [12] 30.5 µM | [15] 36.1 µM

CC1(C)CC(N=C=O)CC(C)(CN=C=O)C1 (centres undefined)
not listed: [10] | [13] | [14] | [16] | [17] | [18]
inactive: all other assays above

From PubChem BioAssay (EPA / NIEHS)
